The list is not random: actives were taken first. Their share in the collection is about 6.3%.
MPTP inh: mitochondrial permeability transition pore inhibitors, primary screen, biochemical, isolated mouse mitochondria, absorbance; Ca2+ swelling absorbance, 30 min; inhibition, % at 10 µM; 360,000 tested, 1.4% active;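 active = inhibition of 50% or more, scaled per plate between neutral and stimulator controls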
tim10-1 inh: growth inhibitors of tim10-1 mutant yeast, primary screen, luminescence, uHTS. inhibition, % at 20 µM. AID 463190, 2010. S. cerevisiae tim10-1 ts strain growth, BacTiter-Glo, 24 h. 330,000 tested, 2.2% active;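 active = inhibition of at least 40%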;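 note: mutant grown at 25 °C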
Mdm2-MdmX inh: inhibitors of human Mdm2-MdmX association, primary screen, cell-based, luminescence, split luciferase, SaOS-2, uHTS; Protein Mdm4 (Homo sapiens) + E3 ubiquitin-protein ligase Mdm2 (Homo sapiens), …; SaOS-2 split-luciferase Mdm2/MdmX complementation; inhibition, % at 8 µM; 330,000 tested, 3% active; AID 485346, 2010;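 active = inhibition of at least 50% at 8 µM in the primary screen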
Target sequence (O15151 whole entry, looked up): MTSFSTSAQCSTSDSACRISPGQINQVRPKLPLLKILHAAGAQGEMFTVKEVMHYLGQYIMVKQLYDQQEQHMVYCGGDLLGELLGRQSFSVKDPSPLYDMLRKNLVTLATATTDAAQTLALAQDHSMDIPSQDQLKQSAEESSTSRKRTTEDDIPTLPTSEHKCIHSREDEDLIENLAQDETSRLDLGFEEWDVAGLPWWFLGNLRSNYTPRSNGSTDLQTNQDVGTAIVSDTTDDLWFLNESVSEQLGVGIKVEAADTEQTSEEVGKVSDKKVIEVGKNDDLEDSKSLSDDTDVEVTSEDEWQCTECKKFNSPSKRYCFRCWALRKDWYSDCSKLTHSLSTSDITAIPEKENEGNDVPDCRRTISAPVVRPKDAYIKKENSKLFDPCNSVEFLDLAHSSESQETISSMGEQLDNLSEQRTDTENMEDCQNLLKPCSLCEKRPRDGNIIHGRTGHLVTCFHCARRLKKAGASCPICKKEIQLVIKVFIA
Target sequence (Q00987 whole entry, looked up): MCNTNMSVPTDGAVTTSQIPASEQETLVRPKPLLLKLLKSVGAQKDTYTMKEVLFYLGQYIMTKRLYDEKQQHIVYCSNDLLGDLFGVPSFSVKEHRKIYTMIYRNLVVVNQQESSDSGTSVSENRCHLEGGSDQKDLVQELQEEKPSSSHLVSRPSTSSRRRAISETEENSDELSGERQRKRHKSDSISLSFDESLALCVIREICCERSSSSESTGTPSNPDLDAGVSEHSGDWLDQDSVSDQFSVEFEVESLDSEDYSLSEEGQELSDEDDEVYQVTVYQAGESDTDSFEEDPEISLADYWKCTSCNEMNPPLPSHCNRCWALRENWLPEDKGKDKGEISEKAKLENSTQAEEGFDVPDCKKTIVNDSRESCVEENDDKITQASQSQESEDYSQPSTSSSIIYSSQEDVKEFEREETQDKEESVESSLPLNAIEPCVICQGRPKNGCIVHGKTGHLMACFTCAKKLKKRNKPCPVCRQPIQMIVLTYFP
TIM10 inh: growth inhibitors of isogenic TIM10 control yeast, primary screen, counter-screen for tim10-1 yeast inhibitor project, luminescence, uHTS. inhibition, % at 10 µM. 330,000 tested, 1.4% active. S. cerevisiae TIM10 strain growth, BacTiter-Glo luminescence, 24 h. AID 463195, 2010;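 active = inhibition of 40% or more at the single tested concentration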;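 note: wild-type TIM10 isogenic control strain grown at permissive 25 °C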
tim23-1 inh: growth inhibitors of tim23-1 mutant yeast, primary screen, luminescence, uHTS; 330,000 tested, 1.3% active; AID 463212, 2010; S. cerevisiae tim23-1 growth, BacTiter-Glo luminescence, 24 h; inhibition, % at 20 µM;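 active = growth inhibition of the mutant yeast at or above 50%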;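 note: temperature-sensitive mutant grown at 25 °C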
tim10-1 confirm: growth inhibitors of tim10-1 mutant yeast, confirmation, single concentration, luminescence, S. cerevisiae; S. cerevisiae tim10-1 ts strain growth, BacTiter-Glo, 24 h; AID 463213, 2010; 7,400 tested, 56% active; inhibition, % at 20 µM; shares compounds with tim10-1 inh;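 active = inhibition of yeast growth at or above a set limit in either of two repeat tests at 20 µM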;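 note: tim10-1 mutant grown at permissive 25 °C to find synthetic lethal compounds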
Hits are given with their value.

Screening Cn1nc(C(F)(F)F)c(/C=N/OC(=O)c2ccccc2)c1SCc1ccc(Cl)cc1 returned MPTP inh inactive, tim10-1 inh inactive, Mdm2-MdmX inh inactive, TIM10 inh inactive and tim23-1 inh inactive.
Screening COc1c(/C=C2\SC(=Nc3ccccc3Cl)NC2=O)cccc1[N+](=O)[O-] returned MPTP inh inactive, tim10-1 inh 43.7, Mdm2-MdmX inh inactive, TIM10 inh inactive, tim23-1 inh inactive and tim10-1 confirm 45.0.
Screening Cc1ccc(S(=O)(=O)n2cccc2/C=C/[N+](=O)[O-])cc1 returned MPTP inh inactive.
For Cc1ccc(Cn2c(=S)[nH]c3ccc(N4CCOCC4)cc3c2=O)o1 the results were MPTP inh inactive, tim10-1 inh 45.5, Mdm2-MdmX inh inactive, TIM10 inh inactive, tim23-1 inh inactive and tim10-1 confirm inactive.
O=C(NC1CCCCCC1)c1ccc[nH]c1=S was read as MPTP inh inactive, tim10-1 inh 43.6, Mdm2-MdmX inh inactive, TIM10 inh inactive, tim23-1 inh inactive and tim10-1 confirm inactive.
For COc1cnc(-c2ccccn2)nc1Sc1ccc(F)cc1 the results were MPTP inh inactive, tim10-1 inh 41.5, Mdm2-MdmX inh inactive, TIM10 inh inactive, tim23-1 inh inactive and tim10-1 confirm 34.2.
CCOC(=O)c1cnc(-n2nc(C)cc2C)nc1NNc1ncc(-c2ccccc2)cn1 was read as tim10-1 inh 54.2, Mdm2-MdmX inh inactive, TIM10 inh inactive, tim23-1 inh inactive and tim10-1 confirm inactive.
`O=C1C(=Cc2ccncc2)CCCc2ccccc21` gave MPTP inh inactive.
COc1ccc(CN(C(=O)CN2C(=O)COc3ccccc32)C2CCCC2)c(OC)c1 was read as MPTP inh inactive, tim10-1 inh 40, Mdm2-MdmX inh inactive, TIM10 inh inactive, tim23-1 inh inactive and tim10-1 confirm inactive.
N/C(=N\OC(=O)c1ccc([N+](=O)[O-])cc1)c1cccnc1 was read as MPTP inh inactive, tim10-1 inh 40, Mdm2-MdmX inh inactive, TIM10 inh inactive, tim23-1 inh inactive and tim10-1 confirm 37.
Screening CCCCN(C)c1c(C)nc2ccc(C(=O)N(CC)CCN(C)C)cn12 returned MPTP inh inactive.
For O=C(NNC(=S)Nc1ccc(Br)cc1)c1ccccc1Br the results were MPTP inh inactive, tim10-1 inh 46, Mdm2-MdmX inh inactive, TIM10 inh inactive, tim23-1 inh inactive and tim10-1 confirm inactive.
For c1cncc(-c2nc(N3CCCCCC3)c3ccccc3n2)c1 the results were MPTP inh inactive, tim10-1 inh 49.6, Mdm2-MdmX inh inactive, TIM10 inh inactive, tim23-1 inh inactive and tim10-1 confirm 32.0.
C[C@@H]1CCCCO[C@@H](CN(C)C(=O)C2CCCCC2)[C@@H](C)CN([C@H](C)CO)C(=O)c2cc(NC(=O)NC3CCCCC3)ccc2O1 was read as MPTP inh inactive.
COC(=O)c1ccc2nc(-c3ccco3)c(Cc3ccccc3C(F)(F)F)n2c1 was read as MPTP inh inactive.
Screening COc1ccc(-c2cnc3c(NC(C)=O)cc(-c4ccc(C(=O)N5CCOCC5)cc4)cn23)cc1OC returned MPTP inh inactive.
Screening O=C(c1ccc(S(=O)(=O)N2CCCCC2)cc1)N1CCN(c2ccccc2)CC1 returned MPTP inh inactive, tim10-1 inh inactive, Mdm2-MdmX inh inactive, TIM10 inh inactive and tim23-1 inh inactive.
Screening O=c1c(Br)ccc(Br)cc1Br returned MPTP inh inactive.
For Cc1cccc(N2CCN(CC(=O)Nc3ccc(S(=O)(=O)N4CCOCC4)cc3)CC2)c1C the results were MPTP inh inactive, tim10-1 inh 41, Mdm2-MdmX inh inactive, TIM10 inh inactive, tim23-1 inh inactive and tim10-1 confirm inactive.
Screening CCN1C(=O)/C(=C/c2cnn(CC)c2C)SC1=S returned MPTP inh inactive, tim10-1 inh inactive, Mdm2-MdmX inh inactive, TIM10 inh inactive and tim23-1 inh inactive.
Cc1cccc(C)c1-n1nnnc1C(c1ccccc1OC(F)(F)F)N1CCN(C/C=C/c2ccccc2)CC1 (stereo unspecified) was read as MPTP inh inactive.
CN1/C(=C\C(=O)COC(=O)CNC(=O)c2ccc3ccccc3c2)C(C)(C)c2ccccc21 was read as MPTP inh inactive, tim10-1 inh 43.9, Mdm2-MdmX inh inactive, TIM10 inh inactive, tim23-1 inh inactive and tim10-1 confirm inactive.
`CC(=NNc1nc2ccccc2s1)c1ncccn1` gave MPTP inh inactive.
For CCC1CN(C(=O)NCc2ccc(F)cc2)c2cc(C)ccc2O1 (stereo unspecified) the results were MPTP inh inactive, tim10-1 inh 41.3, Mdm2-MdmX inh inactive, TIM10 inh inactive, tim23-1 inh inactive and tim10-1 confirm inactive.
`CN1OC[C@@H]2CN(C(=S)NCCc3ccccc3)[C@H](c3ccc(N4CCCCC4)cc3)C[C@@H]21` gave MPTP inh inactive.
Screening COC(=O)C[C@H]1N(S(=O)(=O)c2ccc(C)cc2)C(C(C)C)CC1(C(=O)OC)C(=O)OC (stereo partly specified) returned MPTP inh inactive.
CCCC(=O)NC(c1ccco1)c1cc([N+](=O)[O-])c2cccnc2c1O (stereo unspecified) was read as MPTP inh inactive, tim10-1 inh inactive, Mdm2-MdmX inh inactive, TIM10 inh inactive and tim23-1 inh inactive.
C=CCc1ccc(O)c(-c2cc(CC=C)ccc2O)c1 was read as MPTP inh inactive, tim10-1 inh 43, Mdm2-MdmX inh inactive, TIM10 inh inactive, tim23-1 inh inactive and tim10-1 confirm 45.
COc1ccc(-c2onc(C)c2C)cc1S(=O)(=O)NCCc1ccco1 was read as MPTP inh inactive, tim10-1 inh 43.1, Mdm2-MdmX inh inactive, TIM10 inh inactive, tim23-1 inh inactive and tim10-1 confirm inactive.
CC(=O)C1=CCC(c2ccc(Cl)cc2)N(S(=O)(=O)c2ccccc2)C1 (stereo unspecified) was read as MPTP inh inactive.
Screening COCC(C)NC(=O)C1CC(=O)N(CCc2ccc(F)cc2)C1 (stereo unspecified) returned MPTP inh inactive.
CCCNC(=S)Nc1ccc(Nc2ccccc2)cc1 was read as MPTP inh inactive, tim10-1 inh 42, Mdm2-MdmX inh inactive, TIM10 inh inactive, tim23-1 inh inactive and tim10-1 confirm inactive.
